Data published in PubChem BioAssay (Tox21).
Where “and” joins values, the source holds several entries; their conditions need not be identical. Identical values can stand only once. Records with an inconclusive call do not appear. Entries that show only a call come without a potency. Calls of active or inactive are those of the source. Unless noted, calls come from the whole dose curve; as a rule, active = well fitted curve in the direction sought with a large enough effect in the repeat runs; inconclusive = weak or mixed curves; inactive = no such curve, though single readings can be large; an effect the other way counts as inactive or inconclusive.

What was measured:
[1] = qHTS assay for small molecule agonists of the p53 signaling pathway (AID 651631; calls by dose curve; note: nearly all actives have a fitted effect of over 15% in size)
Procedure, shortened: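 Fluorescence intensity from cleaved LiveBLAzer B/G substrate (2 h, room temperature) served as the signal. Beforehand, HCT-116 reporter cells bearing p53 response elements were treated 16 h at 37 °C with DMSO-dissolved compounds.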

[2] = qHTS assay for small molecules that induce genotoxicity in human embryonic kidney cells expressing luciferase-tagged ATAD5 (AID 651632); note: nearly all actives have a fitted effect of over 15% in size
Procedure, shortened: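 Test compounds were delivered by pin tool onto HEK293T reporter cells (2,000/well) expressing ATAD5 fused to luciferase. After 16 hr at 37C, 5% CO2, Amplite was added for 30 min at room temperature and luminescence was measured.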

[3] = qHTS assay for small molecule agonists of the p53 signaling pathway - cell viability (AID 651633; calls by dose curve;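 note: p53RE-bla HCT reporter cells with a stable beta-lactamase p53 reporter; series mostly up to about 83 µM; nearly all actives have a fitted effect of over 30% in size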)
Procedure, shortened: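 Viability counter-read: CellTiter-Glo luminescence (30 min, room temperature) in the same p53RE-bla plates. These plates had been exposed to compounds for 16 h at 37 C.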

[4] = qHTS assay for small molecules that induce genotoxicity in human embryonic kidney cells expressing luciferase-tagged ATAD5 - cell viability (AID 651634; calls by dose curve; note: nearly all actives have a fitted effect of over 25% in size)
Procedure, shortened: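 Quantitative high-throughput format. HEK293T cells expressing ATAD5 fused to luciferase were plated at 2,000 cells/well and treated 15.5 hr with compound versus DMSO. Viability was determined by fluorescent live-cell protease substrate, 30 min at 37C.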

[5] = qHTS assay for small molecule disruptors of the mitochondrial membrane potential - cell viability (AID 720634; calls by dose curve;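 note: human HepG2 liver cancer cells; series mostly up to about 83 µM; nearly all actives have a fitted effect of over 20% in size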)
Procedure, shortened: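 Same-well counter-screen: following the MMP dye addition, CellTiter-Glo was added to 1 hr compound-treated HepG2 cells and luminescence read after 30 min at room temperature.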

[6] = qHTS assay for small molecule disruptors of the mitochondrial membrane potential (AID 720635); note: potency is the fitted concentration of half-maximal effect
Procedure, shortened: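 Mitochondrial membrane potential tracked with Mito-MPS dye, red aggregates (ex 540/em 590 nm) against green monomers (ex 490/em 535 nm). Compound treatment 1 hr at 37C, dye 30 min in HepG2.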

[7] = qHTS assay to test for compound auto fluorescence at 590 nm (red) in HepG2 cells (AID 720674)
Procedure, shortened: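 We screened compounds on adherent HepG2 cells, incubating them for an hour at 37 C in 5% CO2 before reading emission at 590 nm under 540 nm excitation; values reflect equivalence to Rose Bengal sodium fluorescence.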

[8] = qHTS assay to test for compound auto fluorescence at 460 nm (blue) in HEK293 cells (AID 720678)
Procedure, shortened: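 Triamterene serves as the blue fluorophore standard. Compound signal at 405/460 nm is read in HEK293 wells (2,000 cells, 10% dialyzed FBS) after overnight treatment at 37C.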

[9] = qHTS assay to test for compound auto fluorescence at 590 nm (red) in HEK293 cells (AID 720679)
Procedure, shortened: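 We plated HEK293 cells in 10% dialyzed FBS medium, let them adhere for 4-5 hr, then added 23 nL compound. Overnight at 37C and 5% CO2 preceded fluorescence measurement at 540/590nm.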

[10] = qHTS assay to test for compound auto fluorescence at 535 nm (green) in HEK293 cells (AID 720680)
[11] = qHTS assay to test for compound auto fluorescence at 460 nm (blue) in HEK293 cell free culture (AID 720681)
Procedure, shortened: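 Blue fluorescence (Ex 405/Em 460 nm, triamterene-equivalent) was read immediately after pin transfer of compound or DMSO into medium (DMEM, 10% FBS) without cells.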

[12] = qHTS assay to test for compound auto fluorescence at 535 nm (green) in HEK293 cell free culture (AID 720682)
Procedure, shortened: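 Intrinsic compound fluorescence is measured in culture medium containing 10% FBS, with excitation at 485 nm and detection at 535 nm, referenced to fluorescein.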

[13] = qHTS assay to test for compound auto fluorescence at 590 nm (red) in HEK293 cell free culture (AID 720683)
Procedure, shortened: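 Red-channel autofluorescence of compounds in culture medium (DMEM, 10% FBS), no cells, measured at 540/590 nm. Rose Bengal sodium is the reference fluorophore for equivalence.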

[14] = qHTS assay to test for compound auto fluorescence at 590 nm (red) in HepG2 cell free culture (AID 720684)
Procedure, shortened: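 Cell-free; medium MEM + 10% FBS; compound or DMSO added by pintool; read Ex 540/Em 590 nm; Rose Bengal sodium as red reference fluorophore.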

[15] = qHTS assay to test for compound auto fluorescence at 460 nm (blue) in HepG2 cell free culture (AID 720685)
Procedure, shortened: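 Cell-free plates of MEM plus 10% FBS received 23 nL compound or DMSO vehicle; blue-channel (405/460 nm) intensity scored against triamterene as reference fluorophore.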

[16] = qHTS assay to test for compound auto fluorescence at 535 nm (green) in HepG2 cell free culture (AID 720686)
[17] = qHTS assay to test for compound auto fluorescence at 460 nm (blue) in HepG2 cells (AID 720687)
Procedure, shortened: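 Blue-channel autofluorescence (Ex/Em 405/460 nm, triamterene-equivalent) was measured after 1 hr compound exposure at 37 C, 5% CO2. Cells were HepG2, plated overnight at 37 C in MEM plus 10% FBS.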

[18] = qHTS assay to test for compound auto fluorescence at 535 nm (green) in HepG2 cells (AID 720675)
[19] = target: Glucocorticoid receptor (Homo sapiens) (UniProt P04150); assay: qHTS assay to identify small molecule agonists of the glucocorticoid receptor (GR) signaling pathway (AID 720691; active = well fitted activation curve with a large enough effect in the signal ratio in the repeat runs, not every such curve was filed as active; the % refers to the signal ratio)
Chain of Glucocorticoid receptor (Homo sapiens) (P04150 whole entry, looked up): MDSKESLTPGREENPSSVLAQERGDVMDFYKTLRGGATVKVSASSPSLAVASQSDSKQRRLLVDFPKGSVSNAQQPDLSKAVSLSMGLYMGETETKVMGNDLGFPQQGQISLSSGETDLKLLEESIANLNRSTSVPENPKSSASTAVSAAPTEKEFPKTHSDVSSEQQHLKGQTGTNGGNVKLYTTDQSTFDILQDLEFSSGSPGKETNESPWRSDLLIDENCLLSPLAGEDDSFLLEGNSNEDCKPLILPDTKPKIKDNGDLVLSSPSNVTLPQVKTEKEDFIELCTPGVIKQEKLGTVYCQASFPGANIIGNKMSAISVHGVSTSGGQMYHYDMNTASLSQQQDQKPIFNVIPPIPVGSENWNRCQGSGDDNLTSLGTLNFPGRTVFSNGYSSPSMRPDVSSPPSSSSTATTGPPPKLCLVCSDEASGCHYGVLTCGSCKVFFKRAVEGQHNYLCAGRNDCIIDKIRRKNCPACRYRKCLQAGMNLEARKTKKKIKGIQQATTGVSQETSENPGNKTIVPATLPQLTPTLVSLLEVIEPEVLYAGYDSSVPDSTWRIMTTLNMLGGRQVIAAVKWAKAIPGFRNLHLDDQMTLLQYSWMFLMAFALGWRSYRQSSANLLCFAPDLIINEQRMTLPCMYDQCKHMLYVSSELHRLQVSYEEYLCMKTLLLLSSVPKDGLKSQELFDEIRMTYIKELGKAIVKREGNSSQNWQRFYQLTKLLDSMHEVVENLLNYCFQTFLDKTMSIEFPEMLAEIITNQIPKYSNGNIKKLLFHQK
Procedure, shortened: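 A HeLa cervical cancer line expressing GR and a glucocorticoid response element-driven beta-lactamase gene is treated with compounds for 18 h; LiveBLAzer B/G FRET substrate is then applied and fluorescence read.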

[20] = target: Glucocorticoid receptor (Homo sapiens) (UniProt P04150); assay: qHTS assay to identify small molecule antagonists of the glucocorticoid receptor (GR) signaling pathway (AID 720692; active = well fitted inhibition curve with a large enough effect in the signal ratio in the repeat runs, not every such curve was filed as active; the % refers to the signal ratio)
Procedure, shortened: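 GRE-bla HeLa line, dex-stimulated (5 nM final). Compound exposure 18 h, 37 C. Beta-lactamase FRET read after 2 h RT substrate.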

Structure (SMILES) | outcome [1] | outcome [2] | outcome [3] | Potency [4] | Potency [5] | Potency [6] | outcome [7] | outcome [8] | outcome [9] | outcome [10] | outcome [11] | outcome [12] | outcome [13] | outcome [14] | outcome [15] | outcome [16] | outcome [17] | outcome [18] | outcome [19] | Potency [20]
CCNC(=S)NCC | inactive | inactive | inactive | inactive | inactive | inactive | inactive | inactive | inactive | inactive | inactive | inactive | inactive | inactive | inactive | inactive | inactive |  |  | 
c1ccc(Oc2ccccc2)cc1 | inactive | inactive | inactive | inactive | inactive | inactive | inactive | inactive |  | inactive | inactive | inactive | inactive | inactive | inactive | inactive | inactive | inactive | inactive | inactive
Cc1ccc2ncccc2c1 | inactive | inactive | inactive | inactive | inactive | inactive | inactive | inactive | inactive | inactive | inactive | inactive | inactive | inactive | inactive | inactive |  | inactive | inactive | inactive
Nc1ccc(Cl)c(N)c1 |  | inactive | inactive | inactive | inactive | 68.8 µM (active) | inactive | inactive |  | inactive | inactive | inactive | inactive | inactive | inactive | inactive |  |  |  | 
COC(=O)CCCC(=O)OC | inactive |  | inactive | inactive |  |  | inactive | inactive | inactive | inactive | inactive | inactive | inactive | inactive | inactive | inactive |  | inactive | inactive | inactive
CCCCOC(=O)c1ccc(N)cc1 | inactive |  | inactive | inactive | inactive | inactive | inactive | inactive | inactive | inactive | inactive | inactive | inactive | inactive | inactive | inactive | inactive |  | inactive | inactive
COC(=O)c1cccnc1 |  | inactive | inactive | inactive | inactive | inactive | inactive | inactive | inactive | inactive | inactive | inactive | inactive | inactive | inactive | inactive | inactive | inactive | inactive | inactive
CC(C)OC(=O)COc1ccc(Cl)cc1Cl |  | inactive | inactive | inactive | inactive | inactive | inactive | inactive | inactive | inactive | inactive | inactive | inactive | inactive | inactive | inactive | inactive | inactive | inactive | inactive
COc1ccc(CCC(C)=O)cc1 |  | inactive | inactive | inactive | inactive |  | inactive | inactive | inactive | inactive | inactive | inactive | inactive | inactive | inactive | inactive | inactive | inactive |  | 
O=C(O)c1cc2ccccc2cc1O |  | inactive | inactive | inactive | inactive | 54.1 µM (active) and 54.5 µM (active) | inactive | inactive |  | inactive | inactive | inactive | inactive | inactive | inactive | inactive | inactive |  | inactive | inactive
CCCCCC(=O)O |  | inactive | inactive | inactive | inactive | inactive | inactive | inactive | inactive | inactive | inactive | inactive | inactive | inactive | inactive | inactive | inactive |  |  | 
CCCCCCO |  | inactive | inactive | inactive | inactive | inactive | inactive | inactive | inactive | inactive | inactive | inactive | inactive | inactive | inactive | inactive | inactive |  | inactive | inactive
O=C1c2ccccc2CCc2ccccc21 |  | inactive | inactive | inactive | inactive | 31.3 µM (active) | inactive | inactive |  | inactive | inactive | inactive | inactive | inactive | inactive | inactive | inactive | inactive |  | 
C=CC(C)CCCC(C)(C)O (stereo not drawn) |  | inactive | inactive | inactive | inactive |  | inactive | inactive | inactive | inactive | inactive | inactive | inactive | inactive | inactive | inactive | inactive | inactive |  | 
O=c1[nH]cnc2[nH]ncc12 |  | inactive | inactive | inactive | inactive | inactive | inactive | inactive | inactive | inactive | inactive | inactive | inactive | inactive | inactive | inactive |  | inactive | inactive | inactive
Cc1ccc(S(=O)(=O)N=C=O)cc1 |  | inactive | inactive | inactive | inactive | inactive | inactive | inactive | inactive | inactive | inactive | inactive | inactive | inactive | inactive | inactive | inactive | inactive | inactive | inactive
CCCCCCCCCCCCCCCC(=O)OC(C)C |  | inactive | inactive | inactive | inactive | inactive | inactive | inactive |  | inactive | inactive | inactive | inactive | inactive | inactive | inactive | inactive | inactive |  | 
